The results in this text go back to PubChem BioAssay (NCATS).

The structures appear in SMILES notation. Records with an inconclusive call do not appear. Values without a mark were called inactive. The source made the active and inactive calls. The call rests on the fitted dose curve; in most records, active means well fitted curve in the direction sought with a large enough effect; inconclusive means small, poorly fitted or top-dose-only effect, or another doubt; inactive means no such curve, though single readings can be large; an effect the other way counts as inactive or inconclusive.

The test system of one experiment is MCC-13. Briefly: qHTS assay to identify novel small-molecules to repurpose for Merkel cell carcinoma treatment (AID 1296009). Further: nearly all actives have a fitted effect of over 60% in size. Further: potency means the concentration at half of the fitted maximal effect. Particulars: MCC and control cell lines, CellTiter-Glo viability, 72 h; series mostly up to 46 µM. The procedure, abridged: (§1)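 Cell viability measured by CellTiter-Glo following 72 hr compound treatment at 37 degree celsius, with NPC and MIPE libraries tested in 8- and 11-point concentration series.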
Background: In qHTS, concentration-response curves come from the screen itself.

The subject of another experiment is MCC-26. The description is as above. Particulars: MCC and control cell lines, CellTiter-Glo viability, 72 h; series mostly up to 46 µM. The procedure, abridged:
as §1

The subject of another experiment is MKL-1. The experiment is described as above. Conditions: MCC and control cell lines, CellTiter-Glo viability, 72 h; series mostly up to 46 µM. In short, it runs like this:
as §1
For orientation: ATP-based viability assays read luminescence as a measure of living cells.

A further experiment concerns MKL-2. Described as above. Conditions: MCC and control cell lines, CellTiter-Glo viability, 72 h; series mostly up to 46 µM. The procedure, abridged: as §1
The next experiment concerns UISO. The experiment is described as above. Particulars: MCC and control cell lines, CellTiter-Glo viability, 72 h; series mostly up to 46 µM. The procedure, abridged:
as §1

The subject of the next experiment is WaGa. The description is as above. Particulars: MCC and control cell lines, CellTiter-Glo viability, 72 h; series mostly up to 46 µM. The procedure, abridged:
as §1

The subject of another experiment is Hek293T. Kind of experiment: Primary qHTS to identify gynecologic anti-cancer compounds using libraries of approved drugs and bioactive compounds (AID 1345084). Further: nearly all actives have a fitted effect of over 55% in size. Conditions: Gynecologic cancer cell panel viability, ATPlite luminescence, 48 h, control line for the selectivity index; series mostly up to 57.5 µM. The procedure, abridged: (§2)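 Cells, 1,000 per well, were allowed to settle for 16 h at 37 C before compound addition. Five concentrations were tested for 48 h, and viability was read by ATPlite luminescence after 15 min at room temperature.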

The next experiment relates to OV90. The description is as above. Conditions: Gynecologic cancer cell panel viability, ATPlite luminescence, 48 h; series mostly up to 57.5 µM. In short, it runs like this: as §2

Take `C[C@@H]1CC[C@@]2(OC1)OC1CC3C4CC=C5CC(O)CCC5(C)C4CCC3(C)C1[C@@H]2C` (stereo partly drawn): the Potency result with MCC-13, in the experiment on MCC-26, in the experiment with MKL-1, with MKL-2, in the experiment on UISO and in the experiment on WaGa was “inactive” in each case.

Turning to `CC(C)(O)Cn1c(NC(=O)c2ccc(-c3cn[nH]c3)s2)nc2cc(CN3CCOCC3)ccc21`, the Potency with MCC-13 was 2.96 µM (active); with MCC-26, 4.69 µM (active); with MKL-1 it was 1.18 µM (active); in the experiment with MKL-2, 14.8 µM (active); with UISO it was 1.87 µM (active).

Turning to `COC(=O)[C@H](CCCN=C(N)N)NS(=O)(=O)c1ccc(C)cc1`, the Potency entry with MCC-13, in the experiment on MCC-26, with MKL-1, in the experiment on MKL-2, in the experiment with UISO and in the experiment on WaGa was “inactive” each time.

For `O=C(O)CCCCCC(=O)NN=C1CCCC1`, the Potency entry in the experiment with MCC-13, with MCC-26, in the experiment with MKL-1, with MKL-2, in the experiment with UISO and in the experiment on WaGa was “inactive” throughout.

As for `CC(C)OC(=O)[C@H](C)N[P@](=O)(OC[C@H]1O[C@@H](n2ccc(=O)[nH]c2=O)[C@](C)(F)[C@H]1O)Oc1ccccc1`, the Potency result in the experiment on MCC-13, in the experiment with MCC-26, in the experiment on MKL-1, in the experiment with MKL-2, in the experiment with UISO and in the experiment with WaGa was “inactive” each time.

As for `C[C@@H](Oc1ccc2[nH]nc(C=Cc3cnn(CCO)c3)c2c1)c1c(Cl)cncc1Cl`, the Potency in the experiment on MCC-13 was 26.4 µM (active); with MCC-26, 16.6 µM (active); with MKL-1, 7.43 µM (active); in the experiment on UISO, 20.9 µM (active). Further, in the experiment on MKL-2, the Potency entry is “inactive”.

Turning to `N#CNC(=NCCCCCCOc1ccc(Cl)cc1)Nc1ccncc1`, the Potency with MCC-13 is 0.0372 µM (active); in the experiment with MCC-26 it was 0.0148 µM (active); in the experiment with MKL-1, 0.0012 µM (active); with UISO it was 0.0059 µM (active); in the experiment on WaGa, 0.0033 µM (active). Further, in the experiment with MKL-2, the Potency result is “inactive”.

As to `C[C@@H](NCc1cc2ccccc2[nH]1)c1cccc2ccccc12`, the Potency result in the experiment with MCC-13, in the experiment with MCC-26, in the experiment on MKL-1, in the experiment with MKL-2, in the experiment with UISO and with WaGa was “inactive” each time.

For `COc1ccc(Nc2nccc(NCCO)n2)cc1`, the Potency result in the experiment on MCC-13, with MCC-26, in the experiment on MKL-1, in the experiment on MKL-2, in the experiment with UISO and with WaGa was “inactive” in each case.

In the case of `C[C@H](NC(=O)Cc1cc(F)cc(F)c1)C(=O)N[C@H](C(=O)OC(C)(C)C)c1ccccc1`, the Potency entry in the experiment with MCC-13, in the experiment with MCC-26, with MKL-1, in the experiment on MKL-2, in the experiment on UISO and in the experiment on WaGa was “inactive” throughout.

In the case of `COc1cccc2c1C(=O)c1c(O)c3c(c(O)c1C2=O)C[C@@](O)(C(C)=O)C[C@H]3O[C@H]1C[C@H](N)[C@H](O)[C@H](C)O1`, the Potency is 0.59 µM (active) in the experiment with MCC-13; 0.372 µM (active) in the experiment with MCC-26; 0.0332 µM (active) in the experiment on MKL-1; 0.0235 µM (active) in the experiment with MKL-2; 0.0469 µM (active) in the experiment with UISO.

`NC1=N[C@H]2[C@H](CS[C@H]2CCCCC(=O)O)N1`: the Potency entry with MCC-13, in the experiment on MCC-26, in the experiment on MKL-1, in the experiment on MKL-2, with UISO and in the experiment on WaGa was “inactive” in each case.

As for `CN[C@H]1[C@@H](O)[C@@H]2O[C@@H]3O[C@H](C)CC(=O)[C@]3(O)O[C@@H]2[C@@H](NC)[C@H]1O`, the Potency result in the experiment with MCC-13 and with MCC-26 was “inactive” each time. The Potency with MKL-1 was 0.166 µM (active); in the experiment with MKL-2 it was 2.96 µM (active); with UISO it was 3.72 µM (active); with WaGa, 0.296 µM (active).

Regarding `CC(C)(O)CC[C@@H](O)[C@](C)(O)[C@H]1CC[C@@]2(O)C3=CC(=O)[C@@H]4C[C@@H](O)[C@@H](O)C[C@]4(C)[C@@H]3CC[C@]12C`, the Potency entry in the experiment on MCC-13, with MCC-26, with MKL-1, in the experiment with MKL-2, with UISO and in the experiment with WaGa was “inactive” in each case.

As for `COc1ccc(C(C)=O)c(O)c1`, the Potency entry in the experiment with MCC-13, in the experiment on MCC-26, with MKL-1, in the experiment with MKL-2, with UISO and in the experiment with WaGa was “inactive” each time.

With `N#CC(=C(O)c1ccc(Cl)cc1Cl)c1nc2cc(Cl)ccc2c(=O)[nH]1`, the Potency result in the experiment with MCC-13, in the experiment with MCC-26, in the experiment on MKL-1, with MKL-2, in the experiment with UISO and with WaGa was “inactive” throughout.

With `OCCN1C[C@H](O)[C@@H](O)[C@H](O)[C@@H]1CO`, the Potency result with MCC-13, with MCC-26, with MKL-1, in the experiment with MKL-2, in the experiment on UISO and with WaGa was “inactive” in each case.

Consider `CC(Oc1ccc(O)cc1)(P(=O)(O)O)P(=O)(O)O`, for which the Potency result in the experiment on MCC-13, in the experiment with MCC-26, with MKL-1, in the experiment with MKL-2, in the experiment on UISO and with WaGa was “inactive” throughout.

With `CCCNS(=O)(=O)Nc1ncnc(OCCOc2ncc(Br)cn2)c1-c1ccc(Br)cc1`, the Potency entry in the experiment with MCC-13, in the experiment on MCC-26, in the experiment with MKL-1, in the experiment with MKL-2, in the experiment on UISO and in the experiment with WaGa was “inactive” in each case.

As to `O=C1c2cccc(O)c2C(=O)c2c(O)cc(CO)cc21`, the Potency result in the experiment with MCC-13, with MCC-26, in the experiment on MKL-1, with MKL-2, in the experiment with UISO and in the experiment with WaGa was “inactive” each time.

`C=C[C@@H]1CN2CCC1C[C@H]2[C@H](O)c1ccnc2ccc(OC)cc12` (stereo partly drawn): the Potency entry in the experiment on MCC-13, in the experiment with MCC-26, in the experiment with MKL-1, with MKL-2, in the experiment on UISO and with WaGa was “inactive” each time.

As to `CCCCCCCN(CC)CCCC(O)c1ccc(NS(C)(=O)=O)cc1` (stereo not drawn), the Potency entry with MCC-13, in the experiment on MCC-26, with MKL-1, in the experiment with MKL-2, with UISO and in the experiment with WaGa was “inactive” each time.

Consider `Cn1cc(-c2ccc3ncc(Cc4ccc5ncccc5c4)n3n2)cn1`, for which the Potency entry in the experiment on MCC-13, in the experiment with MCC-26, with MKL-1, in the experiment with MKL-2, in the experiment with UISO and with WaGa was “inactive” each time. Moreover, the Potency entry with Hek293T and in the experiment with OV90 was “inactive” throughout.

`CC(=O)N[C@@H]1[C@H](O[C@@H]2c3ccc(c(Cl)c3)Oc3cc4cc(c3O[C@H]3O[C@H](CO)[C@@H](O)[C@H](O)[C@H]3NC(=O)CCCCCCCC(C)C)Oc3ccc(cc3Cl)C[C@H]3NC(=O)[C@H](N)c5ccc(O)c(c5)Oc5cc(O)cc(c5)[C@H](NC3=O)C(=O)N[C@H]4C(=O)N[C@H]3C(=O)N[C@@H]2C(=O)N[C@@H](C(=O)O)c2cc(O)cc(O[C@H]4O[C@H](CO)[C@@H](O)[C@H](O)[C@H]4O)c2-c2cc3ccc2O)O[C@H](CO)[C@@H](O)[C@@H]1O`: the Potency entry in the experiment on MCC-13, in the experiment on MCC-26, with MKL-1, with MKL-2, with UISO and in the experiment with WaGa was “inactive” throughout.
